Measurements as given in PubChem BioAssay (NCATS).
Calls of active or inactive are those of the source. Calls follow the shape of the dose curve; as a rule, active = well fitted activation curve with a large enough effect; inconclusive = small, poorly fitted or top-dose-only effect; inactive = flat fitted curve, though single readings scatter.

Assay: Confirmation and Secondary Assay for Modulators of Hemoglobin Beta Chain Splicing at IVS2 654 locus (AID 910);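 also: HeLa cells stably carrying EGFP split by mutant beta-globin IVS2-654 intron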
Conditions: HeLa EGFP-654 splicing reporter, GFP fluorescence, 48 h; series mostly up to 46.1 µM
Source text: NIH Chemical Genomics Center [NCGC] NIH Molecular Libraries Screening Centers Network [MLSCN] MLSCN Grant: 1 X01 MH080684-01 PI Name: Dr. Ryszard Kole NCGC Assay Overview: Modulation of Alternative Splicing as Therapy Abnormal splicing is associated with a number of diseases, including cancer and genetic diseases such as cystic fibrosis, muscular dystrophy and beta-thalassemia. Alteration of disease associated splicing patterns provides a promising target for treatment. […] Mutations in the second intron of the b-globin gene at positions 654 or 705 are clinically relevant and cause mis-splicing which results in an out of frame gene product. […] EGFP-654 HeLa Cells as screen system. HeLa cell lines were stably transfected with a construct in which the EGFP (enhanced green fluorescent protein) cDNA was interrupted by the second intron of the beta-globin gene (IVS2-654). The ISV2 intron contains mutations which cause mis-splicing of EGFP and premature termination of EGFP which results in a nonfluorescent protein product. […] Expression of the transgene was driven by the CMV promoter. We concluded that a low molecular weight compound, which restored correct splicing of intron 2 would also generate functional EGFP protein, resulting in a fluorescent signal. Thus, the HeLa cells that express the EGFP-654 construct can be used for high throughput screening of a chemical library.
NCGC Assay Protocol Summary: Confirmatory Screening. Freshly thawed HeLa EGFP-654 cells were seeded in 5 ul of optimem media (Invitrogen) containing 2 % fetal calf serum (Hyclone) and 1x penicillin/streptomycin (Invitrogen) at a concentration of 500 cells per well in 1536-well plates. Cells were incubated overnight at 37C in 5% CO2. The next day, cells were treated with DMSO, 500 nM antisense ISV2 654 PNA control oligo, or library compound and allowed to grow at 37C in 5% CO2 for 2 days. The PNA oligo blocked the mutation site in the intron and allowed proper (wild type) splicing to occur, resulting in full length EGFP expression and also allowed for optimization of the assay parameters. Plates were read in the Acumen Explorer (TTP Labtech) using 488 nm laser excitation and 500-520 nm emission PMT filter in a 1 x 8 uM capture mode. Fluorescnet objects ranging in size from 5 to 250 uM were measured and the total peak GFP intensity for each well was used for data analysis. Keywords: Thalassemia, beta-thalassemia, beta-globin, EGFP, ISV2 654, ISV2 705, SSO, PNA, antisense, splicing, MLSMR, MLSCN, NIH Roadmap, qHTS, NCGC
With Oc1c(I)cc(I)c2cccnc12 the outcome was “inactive”.
With c1ccc(-c2ccc(C(c3ccccc3)n3ccnc3)cc2)cc1 (stereo not given) the outcome was “inactive”.
With CC(CCc1ccccc1)NCC(O)c1ccc(O)c(C(N)=O)c1 (stereo not given) the outcome was “inactive”.
In the case of O=C1OC(c2ccc(O)cc2)(c2ccc(O)cc2)c2ccccc21, the outcome was “inactive”.
For Cc1cc(=O)n(-c2ccccc2)n1C, the outcome was “inactive”.
For CN(C)/N=N/c1nc[nH]c1C(N)=O, the outcome was “inactive”.
For CCCCC(CC)CN=C(N)NC(N)=NCCCCCCN=C(N)NC(N)=NCC(CC)CCCC (stereo not given), the outcome was “inactive”.
With CC(=O)Nc1c(I)cc(I)c(C(=O)O)c1I the outcome was “inactive”.
In the case of CN1CCN(C(c2ccccc2)c2ccccc2)CC1, the outcome was “inactive”.
For CCOc1ccc(Cc2nccc3cc(OCC)c(OCC)cc23)cc1OCC, the outcome was “inactive”.
For C/C=C(/C(=C/C)c1ccc(O)cc1)c1ccc(O)cc1, the outcome was “inactive”.
With O=C(O)c1cc2cc(Cc3cccnc3)ccc2o1 the outcome was “inactive”.
With COc1ccc(C2C(=O)c3ccccc3C2=O)cc1 the outcome was “inactive”.
With CC(C)(C)CC(C)(C)c1ccc(OCCOCC[N+](C)(C)Cc2ccccc2)cc1 the outcome was “inactive”.
With CCCCc1nc(Cl)c(CO)n1Cc1ccc(-c2ccccc2-c2nn[nH]n2)cc1 the outcome was “inactive”.
For CCOC(=O)n1ccn(C)c1=S, the outcome was “inactive”.
In the case of O=C1OCCN1/N=C/c1ccc([N+](=O)[O-])o1, the outcome was “inactive”.
In the case of CCN(CC)C(=O)N1CCN(C)CC1, the outcome was “inactive”.
With O=C(COc1ccc(Cl)cc1)N1CCN(Cc2ccc3c(c2)OCO3)CC1 the outcome was “inactive”.
For Oc1c(Cl)cc(Cl)cc1Sc1cc(Cl)cc(Cl)c1O, the outcome was “inactive”.
In the case of CCCCCCc1ccc(O)cc1O, the outcome was “inactive”.
With COc1ccc(CCN2CCC(Nc3nc4ccccc4n3Cc3ccc(F)cc3)CC2)cc1 the outcome was “inactive”.
With C1CCc2nnnn2CC1 the outcome was “inactive”.
In the case of CCCC(=O)Nc1ccc(OCC(O)CNC(C)C)c(C(C)=O)c1 (stereo not given), the outcome was “inactive”.
With CCCCOc1ccc(C(=O)CCN2CCCCC2)cc1 the outcome was “inactive”.
For CO/N=C1\CN(c2nc3c(cc2F)c(=O)c(C(=O)O)cn3C2CC2)CC1CN (stereo not given), the outcome was “inactive”.
With CCN(CCCCOC(=O)c1ccc(OC)c(OC)c1)C(C)Cc1ccc(OC)cc1 (stereo not given) the outcome was “inactive”.
In the case of Oc1ccc(Cl)c2cccnc12, the outcome was “inactive”.
For C=C(CC)C(=O)c1ccc(OCC(=O)O)c(Cl)c1Cl, the outcome was “inactive”.
With OC(CCN1CCCCC1)(c1ccccc1)c1ccccc1 the outcome was “inactive”.
For CCN(CC)CCOC(=O)C(c1ccccc1)C1CCCCC1 (stereo not given), the outcome was “inactive”.
For Cc1ccc(C(=O)C(C)CN2CCCCC2)cc1 (stereo not given), the outcome was “inactive”.
With CCCCOc1cc(C(=O)NCCN(CC)CC)c2ccccc2n1 the outcome was “inactive”.
In the case of COc1cc(OC)cc(OC)c1, the outcome was “inactive”.
With C=CCc1ccc(O)c(OC)c1 the outcome was “inactive”.
With CCCCOc1ccc(OCCCN2CCOCC2)cc1 the outcome was “inactive”.
With CCN(CCCc1ccccc1)CCCc1ccccc1 the outcome was “inactive”.
With COC1=CC(=O)C[C@@H](C)[C@]12Oc1c(Cl)c(OC)cc(OC)c1C2=O the outcome was “inactive”.
For CCOc1ccc2nc3cc(N)ccc3c(N)c2c1, the outcome was “inactive”.
In the case of CC(=O)Oc1ccc(C(c2ccc(OC(C)=O)cc2)c2ccccn2)cc1, the outcome was “inactive”.
